FBW7 act = FBW7 E3 ligase activators, primary screen, biochemical, AlphaScreen, human; F-box/WD repeat-containing protein 7 (Homo sapiens), Q969H0; AlphaScreen FBW7–phospho-cyclin E peptide binding, activator screen; AID 1259310, 2017; hit rate 0.13% among 650,000; normalized activity (activation), % at 26.1 µM; in the data active = normalized activity above about 1.9%;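 note: purified mutant Fbw7 with reduced substrate affinity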
Target sequence (Q969H0 whole entry, looked up): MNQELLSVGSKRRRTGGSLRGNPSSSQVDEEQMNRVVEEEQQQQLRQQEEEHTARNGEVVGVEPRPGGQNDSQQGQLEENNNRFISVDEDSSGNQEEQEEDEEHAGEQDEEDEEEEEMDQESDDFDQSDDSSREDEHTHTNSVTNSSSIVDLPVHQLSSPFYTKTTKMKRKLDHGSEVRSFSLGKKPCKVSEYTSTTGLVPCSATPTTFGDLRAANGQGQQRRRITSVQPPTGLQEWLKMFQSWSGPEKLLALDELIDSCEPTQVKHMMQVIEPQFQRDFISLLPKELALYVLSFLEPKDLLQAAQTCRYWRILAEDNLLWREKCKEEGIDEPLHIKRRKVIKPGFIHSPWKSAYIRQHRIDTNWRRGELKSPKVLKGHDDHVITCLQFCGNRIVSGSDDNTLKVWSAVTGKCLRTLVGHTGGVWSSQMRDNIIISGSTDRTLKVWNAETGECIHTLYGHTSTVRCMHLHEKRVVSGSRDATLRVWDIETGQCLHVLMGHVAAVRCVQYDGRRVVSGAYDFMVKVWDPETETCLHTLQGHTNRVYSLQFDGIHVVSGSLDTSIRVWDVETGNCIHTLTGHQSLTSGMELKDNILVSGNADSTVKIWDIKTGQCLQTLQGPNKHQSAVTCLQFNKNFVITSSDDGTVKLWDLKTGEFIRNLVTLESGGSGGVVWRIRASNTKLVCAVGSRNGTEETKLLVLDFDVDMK
GPR151 ag = activators of human GPR151, primary screen, cell-based, PathHunter beta-arrestin, luminescence | G-protein coupled receptor 151 (Homo sapiens), Q8TDV0 | PathHunter beta-arrestin GPR151 cells | activation, % at 11.2 µM | hit rate 1% among 650,000 | AID 1508602, 2020; in the data active = activation above about 4.9%
TEAD-YAP inh = TEAD-YAP interaction inhibition, primary screen, TEAD-YAP interaction inhibitor project, luminescence, HEK-TIYL cells. TEAD-Gal4/YAP UAS-luciferase luminescence. inhibition, % at 9.12 µM. hit rate 1.4% among 640,000. AID 1259422, 2018; in the data active = inhibition above about 32%
MITF primary = MITF inhibitors, primary screen, biochemical, AlphaScreen, human | AlphaScreen MITF homodimerization, bead proximity signal | hit rate 0.91% among 650,000 | Microphthalmia-associated transcription factor (Homo sapiens), O75030 | inhibition, % at 2.6 µM; in the data active = inhibition above about 50%
Each line names hits and unclear results; the compound was inactive in the other large screens. Shown are actives, neighbours in structure and some others; about 3.4% of the full set was active somewhere.

Cc1nn(-c2ccccc2)c(N2CCCCC2)c1/C=N/Nc1ccccn1	TEAD-YAP inh 61
CC(C)(C)C(=O)NCC1Cc2cc(F)cc(-c3cncnc3)c2O1 (configuration not stated)	none
O=C(Nc1ccc(Br)cc1F)N1CCC(CN2CCCCC2)CC1	none
CC(C)C(NC(=O)CN(c1ccccc1Br)S(C)(=O)=O)C(C)C	FBW7 act 2.4
COCc1c(C#N)c(Sc2nnc(N)s2)nc(C)c1[N+](=O)[O-]	MITF primary 55
Oc1c(C(Nc2ccccn2)c2ccc(OC3CCCC3)cc2)ccc2cccnc12 (configuration not stated)	none
c1cn2c(-c3ccoc3)cnc2c(Nc2ccc3[nH]ccc3c2)n1	TEAD-YAP inh 81
COc1ccc(-c2nc3ncnc(NCCOc4ccccc4)c3[nH]2)cn1	TEAD-YAP inh 36
COc1ccc(CCNc2ncnc3sccc23)cc1OC	TEAD-YAP inh 55.5
Oc1ccc(Cl)c(C(Nc2ccccn2)c2ccc3cccnc3c2O)c1 (configuration not stated)	TEAD-YAP inh 81
O=[N+]([O-])c1ccc(-c2nsc3c(N4CCCC4)ncnc23)cc1	none
COc1cc(N2CCOCC2)ccc1Nc1cc(NCc2ccccc2)c(C(F)(F)F)cn1	none
CCOC(=O)C(C(C)CC)N(Cc1ccccc1C)S(=O)(=O)c1ccc([N+](=O)[O-])cc1 (configuration not stated)	none
Cc1cc(C)nc(SCC(=O)Nc2ccc(N3CCOCC3)c(Cl)c2)n1	TEAD-YAP inh 32
CC(Nc1ccc(-c2cccc(C=O)c2)cn1)c1ccccc1 (configuration not stated)	none
CC1(C)C(C(=O)O)N2C(=O)C(NC(=O)C(C(=O)O)c3ccccc3)C2S1=O (configuration not stated)	FBW7 act 2.5
Cc1ccc(S(=O)(=O)c2nc(-c3ccco3)oc2N2CCCC2)cc1	none
CCOc1ccc2c(c1)C(=C1SC(C(=O)OC)=C(C(=O)OC)S1)C(=S)C(C)(C)N2C(=O)c1cccnc1	none
CCCNc1nc(N2CCN(c3ccccn3)CC2)nc2c1ncn2-c1ccsc1	none
COc1cc(C(=O)Oc2ccc([N+](=O)[O-])c3cccnc23)cc(OC)c1OC	none
Nc1cccc(-c2nc3cc(S(=O)(=O)c4ccc5oc(-c6cccc(N)c6)nc5c4)ccc3o2)c1	none
CN1CCN(NC(=S)Nc2ccc(Cl)cc2Cl)CC1	none
COc1ccc(-c2nsc3c(N4CCCC(C)C4)ncnc23)cc1 (configuration not stated)	TEAD-YAP inh 86
Cc1cccn2cc(-c3ccc(NC(=O)C(C)(C)C)cc3)nc12	TEAD-YAP inh 63.9
Oc1c(C(Nc2ccccn2)c2ccc3c(c2)OCO3)ccc2cccnc12 (configuration not stated)	TEAD-YAP inh 87
O=C(N/N=C/c1ccc(O)cc1)c1ccccc1I	none
CCCCC(CC)CNC(=O)c1ccc2c(=O)n(CCOC)c(=O)[nH]c2c1 (configuration not stated)	TEAD-YAP inh 45
C=C(C)CNC(=S)N/N=C/c1cccc(OCC)c1O	none
COc1ccc(C)cc1N(CC(=O)Nc1ccccc1F)S(C)(=O)=O	none
CC1CCC(NC(=O)CSCc2cc(C(=O)C(F)(F)F)n(C)c2)CC1 (configuration not stated)	none
COc1ccc(C(=O)Nc2sc3c(c2C#N)CCC3)cc1	TEAD-YAP inh 37
O=[N+]([O-])c1cc(Cl)c2oc(-c3ccc(O)cc3)nc2c1	TEAD-YAP inh 55
CCOc1ccc(S(=O)(=O)c2ccc(OCC)c([N+](=O)[O-])c2)cc1[N+](=O)[O-]	none
Cc1ccc(-n2c(SCC(=O)NCc3ccccc3)nc3n[nH]c(C)c3c2=N)cc1C	TEAD-YAP inh 41.3
O=C(COC(=O)c1cc(O)c(O)c(O)c1)Nc1ccc(F)cc1	MITF primary 68
COc1cc(NC(=O)c2csc(-c3ccc(C(N)=O)cc3)n2)cc(OC)c1OC	TEAD-YAP inh 36.4
CCN(CC)c1cc(-c2ccccc2)nc(-c2ccccn2)n1	TEAD-YAP inh 47.2
